# Test results published in PubChem BioAssay (NCATS).
# Records with an inconclusive call do not appear. Unmarked numbers belong to inactive results. Calls of active or inactive are those of the source. The call rests on the fitted dose curve; in most records, active means well fitted inhibition curve with a large enough effect; inconclusive means small, poorly fitted or top-dose-only effect; inactive means no such curve, though single readings can be large or run the other way.
# Target: Furin (Homo sapiens) (UniProt P09958)
# Experiment: Furin counterscreen qHTS for Zika virus inhibitors (AID 1347149); further: nearly all actives have a fitted effect of over 70% in size;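 on activity change, negative = inhibition: purified recombinant full-length human furin enzyme at 5 nM; fluorescence gain from furin cutting a BOC-RVRR-AMC peptide substrate over 15 min; top concentration of the series differs between compounds; plate controls were no-inhibitor control for no effect and no-enzyme control for full effect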
# Conditions: furin enzymatic counterscreen, fluorogenic substrate; series mostly up to 57.5 µM; activity change, negative = inhibition: at the top concentration
# Summary of the method: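 Fluorogenic cleavage of BOC-RVRR-AMC (2 microM final, Km ~15 µM) was monitored (ex 340, em 450 nm) at 37C after 15 min RT preincubation of 5 nM furin with compounds in HEPES pH 7.0 buffer with CaCl2 and Triton X-100. Percent inhibition was fitted to a 4-parameter Hill curve.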
# Potency means the concentration at half of the fitted maximal effect.
# Chain of Furin (Homo sapiens) (P09958 whole entry, looked up): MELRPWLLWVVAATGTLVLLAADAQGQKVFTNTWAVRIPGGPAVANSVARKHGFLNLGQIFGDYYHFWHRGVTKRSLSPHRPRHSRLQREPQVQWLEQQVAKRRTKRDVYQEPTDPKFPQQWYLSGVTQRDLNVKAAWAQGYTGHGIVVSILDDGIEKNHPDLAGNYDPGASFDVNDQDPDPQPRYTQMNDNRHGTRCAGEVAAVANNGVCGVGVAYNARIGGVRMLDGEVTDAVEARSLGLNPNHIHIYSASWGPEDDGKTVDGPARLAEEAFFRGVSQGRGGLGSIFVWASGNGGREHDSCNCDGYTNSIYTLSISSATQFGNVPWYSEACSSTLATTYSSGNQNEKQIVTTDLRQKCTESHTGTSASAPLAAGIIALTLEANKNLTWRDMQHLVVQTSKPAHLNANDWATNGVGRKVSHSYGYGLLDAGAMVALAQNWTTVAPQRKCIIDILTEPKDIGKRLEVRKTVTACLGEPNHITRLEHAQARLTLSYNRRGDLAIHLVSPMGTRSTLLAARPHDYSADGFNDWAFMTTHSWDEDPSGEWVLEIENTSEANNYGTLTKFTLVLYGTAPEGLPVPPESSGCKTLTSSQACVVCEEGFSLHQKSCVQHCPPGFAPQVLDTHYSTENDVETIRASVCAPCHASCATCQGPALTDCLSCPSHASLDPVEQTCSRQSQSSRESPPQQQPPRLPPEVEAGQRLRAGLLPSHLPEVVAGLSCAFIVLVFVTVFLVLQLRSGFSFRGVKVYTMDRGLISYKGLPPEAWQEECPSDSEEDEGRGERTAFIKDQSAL
Compound,Potency,"activity change, negative = inhibition [%]"
COc1ccc(Br)cc1S(=O)(=O)NC(=O)/C=C/c1ccccc1Cc1ccc2ccccc2c1,27 µM (active),
CN1CCN(c2cc3c(nn2)Oc2ccccc2N3C)CC1,11.8 µM (active),
Cc1ccccc1CNc1ncnc2c1ncn2C1OC(CO)C(O)C1O (stereo unspecified),,2.45
COC(=O)C1=C(C)NC(C)=C(C(=O)OC)C1c1cccc(NC(=O)NCCCN2CCC(c3cccc(OC)c3)CC2)c1,30.3 µM (active),
CC[C@@H](C)[C@H]1O[C@]2(CC[C@H]1C)C[C@@H]1C[C@@H](CC=C(C)[C@@H](O[C@H]3C[C@H](OC)[C@@H](O[C@H]4C[C@H](OC)[C@@H](O)[C@H](C)O4)[C@H](C)O3)[C@@H](C)C=CC=C3CO[C@@H]4[C@H](O)C(C)=C[C@@H](C(=O)O1)[C@]34O)O2,,-1.64
C=C[C@@H]1CN2CC[C@@H]1C[C@H]2[C@H](O)c1ccnc2ccc(OC)cc12,24.1 µM (active),
